This note sets out measurements from PubChem BioAssay (NCATS).

Inconclusive results are not listed. The source made the active and inactive calls. Unless noted, calls follow the shape of the dose curve; as a rule, active = well fitted curve in either direction with a large enough effect (not every such curve was filed as active); inconclusive = small, poorly fitted or top-dose-only effect, or another doubt; inactive = flat fitted curve, though single readings scatter. Bounds are passed on as bounds.

The target of test [1] is Lysosomal acid glucosylceramidase (Homo sapiens) (UniProt P04062). Briefly: Glucocerebrosidase-p2 (AID 348; in the data active = potency below about 10 µM; also: potency is read from the fitted curve at half-maximal effect). The following applies: purified GBA, blue fluorogenic substrate, 40 min. In a few lines: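 Compounds titrated from 0.6 nM upwards against 0.2 nM enzyme in pH 5.9 citric acid/KH2PO4, taurocholate, tween-20; blue fluorogenic substrate 80 uM, 40 min room temperature, stopped and read Ex 365/Em 440 for AC50.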
Sequence of Lysosomal acid glucosylceramidase (Homo sapiens) (P04062 whole entry, looked up): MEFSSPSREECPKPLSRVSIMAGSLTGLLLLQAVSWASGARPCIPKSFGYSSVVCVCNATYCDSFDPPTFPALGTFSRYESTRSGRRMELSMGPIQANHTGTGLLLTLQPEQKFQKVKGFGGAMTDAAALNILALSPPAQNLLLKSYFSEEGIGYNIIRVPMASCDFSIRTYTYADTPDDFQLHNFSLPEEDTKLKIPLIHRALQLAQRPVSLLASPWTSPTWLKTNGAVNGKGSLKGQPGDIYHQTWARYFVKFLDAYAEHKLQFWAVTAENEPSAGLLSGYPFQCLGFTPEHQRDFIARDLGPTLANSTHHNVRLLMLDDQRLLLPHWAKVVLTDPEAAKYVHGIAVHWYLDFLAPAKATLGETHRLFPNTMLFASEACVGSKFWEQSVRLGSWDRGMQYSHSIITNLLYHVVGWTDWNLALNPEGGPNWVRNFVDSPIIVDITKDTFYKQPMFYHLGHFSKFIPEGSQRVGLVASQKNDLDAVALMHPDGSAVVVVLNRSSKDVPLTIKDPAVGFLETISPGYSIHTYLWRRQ

Test [2] in a line: AP1 Signaling Pathway (AID 357). Also: % is scaled to controls: 0 for no effect and ±100 for the full control effect. The following applies: ME-180 AP-1-bla reporter, EGF-induced, beta-lactamase ratio, 5 h; at 7.69 µM (top of the series) unless noted. In a few lines: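 Cells are seeded overnight, exposed to compound titrations and an EC50 level of EGF for 5 hours at 37 °C, then loaded with CCF4 dye for 2.5 hours. Beta-lactamase activity under the AP-1 element is read as a blue/green ratio.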

The nature of test [3]: NFAT Signaling Pathway (AID 444).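 Also: carbachol stimulus at about its EC50 of 1 µM final; % is scaled to controls: 0 for no effect and ±100 for the full control effect.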 To be noted: Jurkat NFAT-bla M1, carbachol, beta-lactamase ratio, 5 h; at 7.69 µM (top of the series) unless noted. In a few lines: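 Read-out: CCF4 FRET ratio (460 nm/530 nm) after 1 h RT dye loading, used for %activity and AC50 from titration series. Cells: Jurkat NFAT-β-lactamase/M1 line, treated with compound plus 1 uM carbachol for 5 h, 37 °C.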

The nature of test [4]: Stat Signaling Pathway (AID 446).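 Also: ME-180 cervical cancer cells given 40 pM IL-6 alongside compound; SIE-controlled beta-lactamase reporter measured as 460/530 nm FRET emission ratio; % is scaled to controls: 0 for no effect and ±100 for the full control effect.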 The following applies: ME-180 SIE beta-lactamase reporter, IL-6 stimulated, 5 h; at 7.69 µM (top of the series) unless noted. A digest of the protocol: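 ME-180 cells carrying a SIE-driven beta-lactamase reporter are stimulated with 40 pM IL-6 for 5 h at 37C in the presence of compound. The 460/530 nm FRET substrate ratio is read after 2.5 h at RT. Data are normalised to 300 pM IL-6 and to 125 nM JAK inhibitor controls.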

Test [5] deals with Glucocorticoid receptor (Homo sapiens) (UniProt P04150). Briefly: GR-EFC Redistribution (AID 451; calls by dose curve; also: potency is read from the fitted curve at half-maximal effect). The following applies: CHO-K1 GR-EFC translocation, beta-gal luminescence, 2 h. In a few lines: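 Translocation of GR-ED fusion to nuclear EA restores b-gal, read by luminescence after 1 h room-temperature detection. Engineered CHO-K1 biosensor cells, 1,000/well, exposed 2 h at 37 C to titrations up to 46 uM final.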
Sequence of Glucocorticoid receptor (Homo sapiens) (P04150 whole entry, looked up, the tested form may be a part): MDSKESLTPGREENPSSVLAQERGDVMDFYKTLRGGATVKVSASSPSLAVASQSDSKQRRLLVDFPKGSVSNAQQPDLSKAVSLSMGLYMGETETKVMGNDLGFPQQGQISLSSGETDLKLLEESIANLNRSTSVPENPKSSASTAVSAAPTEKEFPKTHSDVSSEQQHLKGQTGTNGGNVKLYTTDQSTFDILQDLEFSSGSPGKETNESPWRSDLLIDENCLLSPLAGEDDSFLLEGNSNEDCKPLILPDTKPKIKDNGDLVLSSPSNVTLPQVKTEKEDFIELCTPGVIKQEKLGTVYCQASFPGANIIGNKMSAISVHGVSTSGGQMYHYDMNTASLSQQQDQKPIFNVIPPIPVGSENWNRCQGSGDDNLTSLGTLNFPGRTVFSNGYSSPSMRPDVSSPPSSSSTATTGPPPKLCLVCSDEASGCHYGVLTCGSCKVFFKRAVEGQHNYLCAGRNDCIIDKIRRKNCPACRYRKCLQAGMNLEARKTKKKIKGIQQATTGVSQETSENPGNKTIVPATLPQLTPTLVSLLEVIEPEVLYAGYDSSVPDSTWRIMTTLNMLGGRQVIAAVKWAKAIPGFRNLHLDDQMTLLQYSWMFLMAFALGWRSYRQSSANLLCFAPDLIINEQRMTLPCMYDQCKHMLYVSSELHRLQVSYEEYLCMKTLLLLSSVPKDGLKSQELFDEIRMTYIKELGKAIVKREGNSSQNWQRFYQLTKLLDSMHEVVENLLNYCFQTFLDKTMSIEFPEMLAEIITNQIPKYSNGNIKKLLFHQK

The target in test [6] is Mitogen-activated protein kinase 10 (Mus musculus) (UniProt Q61831). Briefly: JNK3 AlphaScreen Assay (AID 530).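 Also: kinase came from lysate of stimulated human HepG2 cells; signal reports phosphorylation of biotinylated GST-cJun 1-79 at Ser73 with 10 µM ATP; % is scaled to controls: 0 for no effect and ±100 for the full control effect.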 To be noted: JNK3 lysate, c-Jun phosphorylation; series mostly up to 57.1 µM. In a few lines:
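Compound titrations were preincubated 15 minutes at room temperature with substrate, antibody and pre-activated JNK3-containing HepG2 lysate. Reactions were started with 10 uM ATP and stopped with EDTA-containing bead buffer for AlphaScreen detection.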
Background: Alpha assays give light when donor and acceptor beads are brought close together.

For test [7], the target named is 3',5'-cyclic-AMP phosphodiesterase 4B (Homo sapiens) (UniProt Q07343). Briefly: qHTS Assay for Inhibitors of PDE-IV (AID 607; active = well fitted activation curve with a large enough effect in the main read-out, with a control signal flat, not every such curve was filed as active; also: % of control where 0% means no effect). The following applies: HEK293 ACTOne CNG channel cells, membrane potential fluorescence; series mostly up to 22.9 µM. A digest of the protocol: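 HEK293 ACTOne cells with CNG channel (1000/well), endogenous PDE4; membrane potential dye, compounds up to 22.9 uM final. Fluorescence Ex 535/Em 590; RO 20-1724 (100 uM final) as reference.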
Sequence of 3',5'-cyclic-AMP phosphodiesterase 4B (Homo sapiens) (Q07343 whole entry, looked up): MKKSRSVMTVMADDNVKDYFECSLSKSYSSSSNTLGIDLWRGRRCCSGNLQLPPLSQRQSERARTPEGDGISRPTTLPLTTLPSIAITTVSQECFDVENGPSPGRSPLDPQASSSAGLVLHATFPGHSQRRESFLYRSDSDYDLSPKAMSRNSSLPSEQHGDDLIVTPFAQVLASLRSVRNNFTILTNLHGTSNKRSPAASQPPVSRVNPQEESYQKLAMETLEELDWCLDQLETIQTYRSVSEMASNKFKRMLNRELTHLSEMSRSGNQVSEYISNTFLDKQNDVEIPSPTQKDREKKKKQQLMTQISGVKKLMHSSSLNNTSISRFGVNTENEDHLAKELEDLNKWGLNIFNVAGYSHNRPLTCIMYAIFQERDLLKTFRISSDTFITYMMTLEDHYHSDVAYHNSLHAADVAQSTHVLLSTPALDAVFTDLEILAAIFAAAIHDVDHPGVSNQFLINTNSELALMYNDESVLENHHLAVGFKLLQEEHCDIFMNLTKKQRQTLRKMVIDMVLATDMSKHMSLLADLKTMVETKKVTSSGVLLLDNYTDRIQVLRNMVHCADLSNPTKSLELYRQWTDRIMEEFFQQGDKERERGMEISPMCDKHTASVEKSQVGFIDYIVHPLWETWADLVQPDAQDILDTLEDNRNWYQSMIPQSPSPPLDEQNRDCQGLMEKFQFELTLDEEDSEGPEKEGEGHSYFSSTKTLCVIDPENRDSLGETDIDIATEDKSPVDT
(In general: In qHTS, concentration-response curves come from the screen itself.)

Test [8] can be described thus: qHTS Assay for Lipid Storage Modulators (AID 1519; calls by dose curve). To be noted: Drosophila S3 cells, BODIPY lipid droplet/cell ratio, laser cytometry, cells loaded with oleic acid; for activity change, negative = inhibition: at 57.5 µM (top of the series). A digest of the protocol: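 Cells seeded at 5,000 per well were treated with compounds over a concentration series and loaded with oleic acid (400 uM, as added). Lipid droplet fluorescence (488 nm excitation, 500-530 nm channel) was read by laser-scanning cytometry and normalized to 20 uM Triacsin C.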

Test [9] can be described thus: Primary qHTS for small molecule stabilizers of the endoplasmic reticulum resident proteome: Secreted ER Calcium Modulated Protein (SERCaMP) assay (AID 1508630; active = well fitted inhibition curve with a large enough effect; also: % is scaled to controls: 0 for no effect and ±100 for the full control effect). The following applies: SH-SY5Y GLuc-SERCaMP (Gaussia luciferase released on ER calcium loss) secretion, thapsigargin, luminescence; series mostly up to 38.4 µM. A digest of the protocol: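 GLuc-SERCaMP-expressing SH-SY5Y cells, pretreated 16 h with compound, are challenged with thapsigargin to empty ER calcium stores; after 4 h, coelenterazine is added directly to the medium and luminescence is imaged.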

The mark [10] stands for this setting: measured here: cell count channel max response.
[11] abbreviates: measured here: lipid channel max response.

As for `CC(=O)N1CCC2(CC1)CN(Cc1cc(C(F)(F)F)cc(C(F)(F)F)c1)C2`, the values for the Potency in test [1] and in test [5] were > 11.4 µM (inactive) and > 46 µM (inactive), respectively. Also, the results for the activity change, negative = inhibition in test [2], in [3] and in test [8] were 2.68% (inactive), 13.2% (inactive) and 4.71% (inactive), respectively. In test [4], the activity, negative = inhibition is 11% (inactive). Moreover, the Potency result in [6] and in [7] was “inactive” each time. The results for the max response in test [8] (setting [10]) and in test [8] (setting [11]) were 20.4% and 27.2%, respectively. In addition, the result in [9] was inactive.
`COCC(=O)N1CCC2(CC1)CN(c1ccncc1)C2`: the Potency was > 11.4 µM (inactive) in [1] and > 46 µM (inactive) in test [5]. The figures for the activity change, negative = inhibition in test [2], in test [3] and in test [8] were -2.96% (inactive), 2.67% (inactive) and 2.59% (inactive), respectively. Further, the activity, negative = inhibition in test [4] was -1.5% (inactive). Besides, the Potency entry in test [6] and in test [7] was “inactive” each time. The results for the max response in [8] (setting [10]) and in test [8] (setting [11]) were 4.76% and 11.2%, respectively. Also, in test [9], the outcome was inactive.
On to `N#Cc1ccc(CN2CC[C@@]3(CCCN(C(=O)c4cccc(F)c4)C3)C2)cc1`, for which the Potency in test [1] was > 11.4 µM (inactive); in [5] it was > 46 µM (inactive). The activity change, negative = inhibition in test [2] was -24.8% (inactive); in [3] it was -12.5% (inactive); in test [8] it was -0.514% (inactive). Also, the activity, negative = inhibition in test [4] was -4.01% (inactive). Moreover, the Potency result in test [6] and in test [7] was “inactive” each time. Besides, the max response in test [8] (setting [10]) worked out at 0.82%; in test [8] (setting [11]), 2.5%. In test [9], the result was inactive.
As for `COc1ccc(NC(=O)N2CCCC3(CCN(C(=O)c4ccncc4)CC3)C2)cc1`, the Potency in [1] was > 11.4 µM (inactive); in [5] it was > 46 µM (inactive). The activity change, negative = inhibition is -8.03% (inactive) in test [2], -13.4% (inactive) in [3] and 4.52% (inactive) in test [8]. Moreover, in test [4], the activity, negative = inhibition is -2.92% (inactive). The Potency entry in [6] and in test [7] was “inactive” in each case. Further, the max response was 10.2% in test [8] (setting [10]) and 18.3% in [8] (setting [11]). In addition, the result in test [9] was inactive.
In the case of `O=C(Nc1ccccc1)N1CC[C@@]2(CCCN(C(=O)c3csnn3)C2)C1`, the Potency in test [1] is > 11.4 µM (inactive); in test [5], > 46 µM (inactive). For the same compound, the activity change, negative = inhibition in test [2] is -13.6% (inactive); in [3], 9.61% (inactive); in test [8], 6.56% (inactive). Besides, the activity, negative = inhibition in [4] was 0.432% (inactive). In addition, the Potency entry in test [6] and in test [7] was “inactive” throughout. Besides, the max response in test [8] (setting [10]) is -5.15%; in [8] (setting [11]) it was 6.65%. Besides, in test [9], the result was inactive.
`COCC(=O)N1CCC2(CCCN(c3ccc(-c4ccccc4)cc3)C2)CC1`: the Potency in test [1] was > 11.4 µM (inactive); in test [5] it was > 46 µM (inactive). Moreover, the activity change, negative = inhibition was -7.31% (inactive) in [2], 3.92% (inactive) in test [3] and -5.34% (inactive) in test [8]. Besides, the activity, negative = inhibition in [4] is -7.13% (inactive). For the same compound, the Potency entry in [6] and in [7] was “inactive” each time. Moreover, the figures for the max response in test [8] (setting [10]) and in test [8] (setting [11]) were 18.5% and 14.9%, respectively. The outcome in test [9] was inactive.
`COc1ccc(C(=O)N2CCC3(CC2)CN(c2ncccn2)C3)cc1`: the Potency in test [1] was > 11.4 µM (inactive); in test [5], > 46 µM (inactive). Further, the activity change, negative = inhibition in [2] was -9.3% (inactive); in [3], 13.7% (inactive); in [8], 1.87% (inactive). For the same compound, the activity, negative = inhibition in [4] is -24.2% (inactive). Moreover, the Potency result in test [6] and in [7] was “inactive” throughout. For the same compound, the max response amounted to 12.3% in test [8] (setting [10]) and 16.8% in test [8] (setting [11]). The result in [9] was inactive.
